SMILES strings stand for the structures. About 83,000 compounds went through this panel and 20% of them were active in at least one assay; those are over-represented in the sample as a whole.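 Step 1: grow cells in 96-well plates. Step 2: add test compound at a single concentration. Step 3: incubate 48 h. Step 4: record percent growth.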 Unmarked numbers belong to inactive results. The source made the active and inactive calls. Rule for the calls: active = growth percent below 10; inactive = the rest.

Test systems include SR leukemia; RPMI-8226 leukemia; OVCAR-5 ovarian; OVCAR-4 ovarian; SK-OV-3 ovarian; IGROV1 ovarian; OVCAR-3 ovarian; HS 578T breast; NCI/ADR-RES ovarian; T-47D breast; BT-549 breast; MDA-MB-435 melanoma; SW-620 colon; MCF7 breast; HCT-116 colon; HCC-2998 colon; KM12 colon; OVCAR-8 ovarian.
Assay in all cases: NCI-60 one-dose screen, 48 h (100 = growth as untreated, 0 = no growth, -100 = all killed)
Settings in all cases: 10 µM unless noted

Consider `Cc1ccc(C(=O)/C(=C/c2ccc([N+](=O)[O-])cc2)SCc2ccc(Cl)cc2)cc1`, for which the growth is 11.4% in the experiment with SR leukemia; -32.7% (active) in the experiment on RPMI-8226 leukemia; 85.1% with OVCAR-5 ovarian; 58.8% in the experiment with OVCAR-4 ovarian; 101% with SK-OV-3 ovarian; 74.7% with IGROV1 ovarian. In addition, the growth in the experiment with OVCAR-3 ovarian was 47.6%; with HS 578T breast, 88.2%; in the experiment on NCI/ADR-RES ovarian, 72%; in the experiment with T-47D breast it was 65.2%; in the experiment with BT-549 breast, 88.9%; in the experiment on MDA-MB-435 melanoma it was 78.1%. Also, the growth with SW-620 colon is -52.1% (active); in the experiment with MCF7 breast it was 12.8%; in the experiment with HCT-116 colon, -59.9% (active); in the experiment on HCC-2998 colon, 78.6%; in the experiment on KM12 colon, 44.8%.
As for `COc1ccc(C(=O)c2nc3ccccc3n2CC(=O)c2ccc(F)cc2)cc1`, the growth is 41.8% with SR leukemia; 81.8% in the experiment on RPMI-8226 leukemia; 82.5% in the experiment on OVCAR-5 ovarian; 73.8% in the experiment on OVCAR-4 ovarian; 116% in the experiment on SK-OV-3 ovarian; 86.6% with IGROV1 ovarian. Moreover, the growth is 84.1% in the experiment with OVCAR-3 ovarian; 103% in the experiment on HS 578T breast; 58.3% in the experiment with NCI/ADR-RES ovarian; 91.6% with T-47D breast; 93.2% in the experiment on BT-549 breast; 46% with SW-620 colon. The growth in the experiment with MCF7 breast was 62.9%; in the experiment with HCT-116 colon it was 89.5%; with HCC-2998 colon it was 65.3%; in the experiment on KM12 colon it was 56.2%.
Turning to `O=C1/C=C/[C@@H](O)[C@@H]2C[C@@H](O)C[C@H]2/C=C/CCC[C@H](CCc2cccc3ccccc23)O1`, the growth is 22% with RPMI-8226 leukemia; 17.7% in the experiment with OVCAR-8 ovarian; 24.6% with OVCAR-5 ovarian; 14.4% with OVCAR-4 ovarian; 18.1% in the experiment on SK-OV-3 ovarian; 5.72% (active) in the experiment with IGROV1 ovarian. Moreover, the growth in the experiment on OVCAR-3 ovarian was -48.1% (active); in the experiment on HS 578T breast it was 39.5%; in the experiment on NCI/ADR-RES ovarian, 2.01% (active); in the experiment with T-47D breast, 1.52% (active); in the experiment with BT-549 breast, 13.5%; with MDA-MB-435 melanoma it was 6.06% (active). In addition, the growth in the experiment with SW-620 colon was -28% (active); in the experiment with MCF7 breast it was -30.8% (active); in the experiment on HCT-116 colon, -63.9% (active); in the experiment with HCC-2998 colon it was 3.84% (active); in the experiment with KM12 colon it was -37.9% (active).
In the case of `C[C@H]1[C@H]2[C@H]3CC[C@@H]4[C@@]5(C)CC[C@H](O)C(C)(C)[C@@H]5CC[C@@]4(C)[C@]3(C)CC[C@]23CO[C@]1(C)[C@@H](C(=O)/C=C\c1ccco1)C3`, the growth in the experiment with RPMI-8226 leukemia was 106%; in the experiment on OVCAR-8 ovarian, 99.3%; in the experiment on OVCAR-5 ovarian it was 102%; in the experiment on OVCAR-4 ovarian it was 111%; in the experiment with SK-OV-3 ovarian, 103%; in the experiment on IGROV1 ovarian it was 108%. For the same compound, the growth in the experiment with OVCAR-3 ovarian was 103%; in the experiment on HS 578T breast, 95.8%; in the experiment on NCI/ADR-RES ovarian it was 95.3%; in the experiment on T-47D breast, 84.8%; with BT-549 breast, 105%; with MDA-MB-435 melanoma, 17.8%. Also, the growth in the experiment with SW-620 colon was 97.1%; in the experiment with MCF7 breast, 101%; in the experiment on HCT-116 colon, 100%; in the experiment on HCC-2998 colon it was 104%; in the experiment on KM12 colon, 100%.
`Fc1ccc(-c2cn3c(nc4ccccc43)c(-c3ccccc3)n2)cc1`: the growth was 111% in the experiment on RPMI-8226 leukemia; 73.7% with OVCAR-8 ovarian; 111% in the experiment on OVCAR-5 ovarian; 67.1% with OVCAR-4 ovarian; 105% in the experiment on SK-OV-3 ovarian; 81.8% with IGROV1 ovarian. For the same compound, the growth with OVCAR-3 ovarian is 111%; with HS 578T breast, 76.7%; in the experiment on NCI/ADR-RES ovarian it was 89.3%; in the experiment on T-47D breast, 86.2%; in the experiment with BT-549 breast, 105%; in the experiment with MDA-MB-435 melanoma, 98%. Further, the growth with SW-620 colon is 95.8%; with MCF7 breast, 92.8%; in the experiment with HCT-116 colon, 89.1%; with HCC-2998 colon, 98.9%; in the experiment with KM12 colon, 92.1%.
As to `O=C1CC(=O)OC(c2ccc([N+](=O)[O-])cc2)O1`, the growth with RPMI-8226 leukemia is 14.1%; in the experiment on OVCAR-8 ovarian, 11.6%; in the experiment on OVCAR-5 ovarian, -3.68% (active); with OVCAR-4 ovarian, 24.6%; in the experiment with SK-OV-3 ovarian, 89.6%; in the experiment on IGROV1 ovarian, -59.6% (active). Also, the growth is -60.6% (active) in the experiment with OVCAR-3 ovarian; 13.1% in the experiment with HS 578T breast; -44.3% (active) in the experiment on NCI/ADR-RES ovarian; 17.9% with T-47D breast; 51.4% in the experiment on BT-549 breast; -27.9% (active) with MDA-MB-435 melanoma. Further, the growth was -42.8% (active) with SW-620 colon; 7.35% (active) in the experiment on MCF7 breast; -68.8% (active) with HCT-116 colon; 7.55% (active) with HCC-2998 colon; -75.3% (active) with KM12 colon.
Regarding `COc1ccc(-c2cnc3c(-c4cccc5cnccc45)cnn3c2)cc1`, the growth in the experiment on RPMI-8226 leukemia is 40.8%; in the experiment with OVCAR-8 ovarian, 41.8%; in the experiment with OVCAR-5 ovarian it was 96.1%; in the experiment on OVCAR-4 ovarian, 36.4%; in the experiment on SK-OV-3 ovarian, 68.6%; with IGROV1 ovarian, 83.5%. The growth with OVCAR-3 ovarian was 73.4%; in the experiment with HS 578T breast, 74%; with NCI/ADR-RES ovarian, 56.3%; in the experiment on T-47D breast, 22.8%; with BT-549 breast it was 50.1%; with MDA-MB-435 melanoma, 62.9%. The growth is 60.7% in the experiment with SW-620 colon; 78.7% in the experiment on MCF7 breast; -15% (active) in the experiment on HCT-116 colon; 99.1% in the experiment on HCC-2998 colon; 63.1% in the experiment with KM12 colon.
Take `COc1ccc(/C=C2\COc3ccc(-c4ccccc4)cc3C2=O)c(OC)c1`: the growth is 77.4% in the experiment on RPMI-8226 leukemia; 96.4% in the experiment with OVCAR-8 ovarian; 101% in the experiment with OVCAR-5 ovarian; 64.7% in the experiment with OVCAR-4 ovarian; 107% in the experiment on SK-OV-3 ovarian; 120% in the experiment with IGROV1 ovarian. The growth is 98.3% in the experiment on OVCAR-3 ovarian; 125% with HS 578T breast; 72.6% with NCI/ADR-RES ovarian; 68.1% with T-47D breast; 91.2% in the experiment with BT-549 breast; 119% in the experiment on MDA-MB-435 melanoma. For the same compound, the growth was 92.9% in the experiment on SW-620 colon; 76.9% in the experiment on MCF7 breast; 75.7% in the experiment with HCT-116 colon; 75.4% with HCC-2998 colon; 97.7% in the experiment with KM12 colon.
Regarding `CN(CCN(C)c1ccc(C(=N)N)cc1)c1ccc(C(=N)N)cc1`, the growth in the experiment on RPMI-8226 leukemia was 46.8%; in the experiment on OVCAR-8 ovarian, 107%; with OVCAR-5 ovarian it was 90.9%; in the experiment on OVCAR-4 ovarian it was 98%; in the experiment on SK-OV-3 ovarian, 140%; in the experiment with IGROV1 ovarian, 26%. Besides, the growth in the experiment on OVCAR-3 ovarian was 87.9%; in the experiment with HS 578T breast it was 108%; with NCI/ADR-RES ovarian it was 104%; in the experiment on T-47D breast, 163%; in the experiment on BT-549 breast it was 86%; in the experiment with MDA-MB-435 melanoma, 90.5%. The growth was 104% in the experiment on SW-620 colon; 108% with MCF7 breast; 104% in the experiment on HCT-116 colon; 97% with HCC-2998 colon; 91.3% in the experiment with KM12 colon.

(Values after PubChem BioAssay (NCI).)
